# Most compounds without a hit are left out; they make up all but 1.4% or so of the library.
# Mm-Cpn inhibitor = M. maripaludis TRiC chaperonin inhibition. purified Mm-Cpn ATPase, ADP Transcreener TR-FRET. Potency, µM (titrated, usually from 76.9 µM), for inactives: top-dose activity, negative = inhibition, actives largely listed as inhibitors. 330,000 tested, 0.031% active; note: potency is the fitted concentration of half-maximal effect; % is set by controls: 0 for no effect and ±100 for the full control effect; nearly all actives have a fitted effect of over 80% in size
#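 Eu-cryptate anti-ADP/ADP-d2 competition gives a ratio inversely related to ADP. Enzyme at 25 nM was pre-exposed to compound for 10 min, then given 10 uM ATP for 30 min, 37°C throughout.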
# CCT chaperon mod = modulators of cytosolic chaperonin (CCT/TRiC) activity; purified chaperonin ATPase assay, HTRF ADP detection, 30 min; activity change, % (test concentration not listed), hits read low; 360,000 tested, 0.3% active; AID 651819; in the data active = activity change below about -30%; note: % is set by controls: 0 for no effect and ±100 for the full control effect
#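 TRiC (40 or 20 nM final, by batch activity) in 30 mM Tris pH 7.4, 100 mM KCl, 5 mM MgCl2, 1 mM DTT was treated with compound at 76 uM single dose, then 10 uM ATP, 30 min at 37 °C. ADP was read by HTRF Transcreener.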
# ASM inhibitor = human S-ASM enzyme inhibition. P17405. AID 504937. placental ASM, HMU-PC fluorogenic substrate, 60 min. Potency, µM (titrated, usually from 57.5 µM), without a hit: at the highest dose activity change, negative = inhibition, actives largely listed as inhibitors. 340,000 tested, 0.006% active; note: potency is the fitted concentration of half-maximal effect
#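 Human placenta-derived ASM enzyme was preincubated with compound for 10 minutes at room temperature, then given fluorogenic substrate HMU-PC0 (9 uM final) for 60 minutes at 37 °C; a pH 10 stop preceded fluorescence reading at Ex 386/Em 447 nm.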
# p53 reactivation = restores transcriptional activity of mutant p53; H1299 p53-A138V BP100-luciferase reporter, luminescence, 24 h; Potency, µM (series often up to 92.2 µM), without a hit: at the top dose activity change, positive = activation, usual class: activators; 320,000 tested, 0.063% active; AID 504706; note: potency is the fitted concentration of half-maximal effect; % of control where 0% means no effect; nearly all actives have a fitted effect of over 45% in size
#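 p53-null H1299 cells stably carrying temperature-sensitive p53-A138V and a BP100-luciferase reporter were pinned with compounds (4-point, 1:5 series) and held 24 hrs at 37 deg C. Luminescence was read 10 min after detection reagent.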
# PINK1 expr mod = PINK1 expression modulation | 410,000 tested, 0.2% active | AID 624263 | Potency, µM (top dose mostly 76.6 µM), without a hit: top-dose activation (PINK1 increase), usual class: activators | PINK1 immunofluorescence, high-content cytometry, 24 h; active = well fitted activation curve with a large enough effect; inconclusive = small, poorly fitted or top-dose-only effect; cell line not stated here; note: potency is the fitted concentration of half-maximal effect; % of control where 0% means no effect; nearly all actives have a fitted effect of over 65% in size
#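 Cells are seeded, rested 12 hours, then given compound at five concentrations or DMSO for 24 hours. After fixation, blocking and antibody staining, PINK1 amount and mitochondrial localization are scored; CCCP serves as control.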
# 12-LOX inh = inhibitors of human 12S-lipoxygenase ALOX12; P18054; purified 12hLO, xylenol orange hydroperoxide absorbance; Potency, µM (titrated, usually from 108 µM), inactives show at the highest dose activity change, negative = inhibition, hits mostly inhibitors; 580,000 tested, 1.1% active; AID 1671190; note: potency is the fitted concentration of half-maximal effect; % is set by controls: 0 for no effect and ±100 for the full control effect
# Target sequence (P18054 whole entry, looked up): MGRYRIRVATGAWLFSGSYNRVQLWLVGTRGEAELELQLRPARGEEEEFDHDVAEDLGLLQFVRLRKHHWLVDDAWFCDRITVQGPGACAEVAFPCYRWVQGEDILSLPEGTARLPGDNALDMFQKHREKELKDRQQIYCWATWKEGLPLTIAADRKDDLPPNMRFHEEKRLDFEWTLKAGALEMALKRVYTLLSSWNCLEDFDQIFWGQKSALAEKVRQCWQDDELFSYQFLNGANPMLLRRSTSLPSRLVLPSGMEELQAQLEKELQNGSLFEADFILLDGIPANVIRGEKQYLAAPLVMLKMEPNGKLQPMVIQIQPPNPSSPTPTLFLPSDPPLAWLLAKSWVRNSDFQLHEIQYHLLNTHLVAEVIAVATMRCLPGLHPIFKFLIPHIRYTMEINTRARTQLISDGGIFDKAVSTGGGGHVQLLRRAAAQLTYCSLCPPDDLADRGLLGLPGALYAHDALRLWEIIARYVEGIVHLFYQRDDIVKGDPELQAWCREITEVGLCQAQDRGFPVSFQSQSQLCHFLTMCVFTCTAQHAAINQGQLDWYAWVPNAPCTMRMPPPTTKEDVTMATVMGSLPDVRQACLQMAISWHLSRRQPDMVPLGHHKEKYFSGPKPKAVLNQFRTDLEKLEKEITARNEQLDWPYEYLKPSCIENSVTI
#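 Hydroperoxide product was detected by ferrous iron/xylenol orange as the 573 to 405 nm absorbance ratio. Arachidonic acid at 40 uM (final) was turned over for 30 min at room temperature by 150 nM human 12hLO, pH 7.0 Hepes buffer, after 15 min compound preincubation.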
# * marks the source's active call; other numbers are inactive results; i = inactive; ? = inconclusive; · = not tested or not shown; [ ] = dose if it differs, or a comment. Unless noted, calls come from the whole dose curve; as a rule, active = well fitted curve in the direction sought with a large enough effect; inconclusive = small, poorly fitted or top-dose-only effect, or another doubt; inactive = no such curve, though single readings can be large; an effect the other way counts as inactive or inconclusive.
SMILES,Mm-Cpn inhibitor,CCT chaperon mod,ASM inhibitor,p53 reactivation,PINK1 expr mod,12-LOX inh
Cc1ccc(S(=O)(=O)/N=C2/C=C(C3C(=O)CC(C)(C)CC3=O)C(=O)c3ccccc32)cc1,-5%,-14,0%,?,7%,45µM*
CC(C)c1ccc(OCCCCN2CCCCC2)cc1,-1%,1,-5%,-3%,-1%,0%
O=c1c2cc(F)ccc2sn1-c1ccc(F)cc1,-8%,-2,-2%,?,?,·
O=C(c1cccc(Cl)c1)N1CCC2(CC1)NC(=O)N(c1ccccc1Cl)N2,·,·,·,·,·,1.6µM*
O=S(=O)(c1ccc2nc(-c3ccco3)c(-c3ccco3)nc2c1)N1CCOCC1,-5%,-5,107%,-37%,2%,14µM*
COc1ccccc1NC(=S)N(C(C)C)C(C)c1ccccn1 (configuration not stated),2%,0,3%,2%,3%,-17%
O=C(c1coc(=O)c(Br)c1)N1CCCc2ccccc21,-3%,0,i,28%,4%,7.1µM*
c1cncc(-c2[nH]ncc2CNCc2cccs2)c1,·,·,·,·,·,7.1µM*
Cn1c(CN2CCCC2)nc2cc(NC(=O)c3ccc(Cl)cc3)ccc21,1%,-2,1%,?,2%,13%
CCOC(=O)C1Nc2ccc(C)cc2C2C=CCC12 (configuration not stated),·,-6,3%,·,3%,32µM*
COc1ccccc1C(=O)N1CCCn2nc(C)c(-c3ccccc3N3CCCC3)c21,·,·,·,·,·,231%[176 µM]
COC(=O)c1ccc(NC(=O)c2nc3ccccc3nc2N2CCCC2)cc1,·,·,·,·,·,18%
Fc1ccc(/C=N/Nc2c(Cl)cc(Cl)cc2Cl)c(F)c1,·,·,·,·,·,40µM*
Cc1ccc(-c2cn3nc(N4CCC(C(=O)NCc5ccc(OC(C)C)cc5)CC4)sc3n2)cc1,·,·,·,·,·,-10%
CCN(CC)C(=O)c1sc2nc(-c3cccs3)cc(-c3cccs3)c2c1N,-13%,-1,45%,0%,2%,40µM*
Cc1ccc(C(=O)NC(=S)c2c(C)cc3ccccn23)cc1,·,2,·,·,3%,7.9µM*
COc1cc(/C=C/C2=Nc3ccccc3SC(C)(C)C2)ccc1O,·,·,·,·,·,16µM*
NNCCc1ccccc1F,·,·,·,·,·,-44%
Cc1ccc(S(=O)(=O)N2CCN(C(=O)c3cc(C4CC4)nc4c3cnn4C(C)C)CC2)cc1,3%,-1,5%,-12%,0%,?
CCOc1ccc(C(=O)/C=C/c2ccccc2)cc1,·,·,·,·,·,-23%
CCc1cc(C(c2ccc(OC)c(OC)c2)N2CCOCC2)c(NC(=O)c2ccccc2)s1 (configuration not stated),-2%,0,-2%,18%,-2%,-34%
O=C(CN1C(=O)NC(c2ccc(Cl)cc2)C2=C1COC2=O)Nc1ccc(C(F)(F)F)cc1 (configuration not stated),·,·,·,·,·,8.9µM*
Cc1cc(C)n(Cc2ccc(C(=O)Nc3ccc(Br)cc3C)o2)n1,0%,2,-5%,-10%,-1%,35µM*
Cc1ccccc1OCC(=O)Nc1c(C)ccc2nsnc12,·,·,·,·,3%,-1%
CC(=O)Nc1ccc(-c2csc(NC3CCCCC3)n2)c(F)c1,·,·,·,·,·,-6%
SMILES,Mm-Cpn inhibitor,CCT chaperon mod,ASM inhibitor,p53 reactivation,PINK1 expr mod,12-LOX inh
CC(C)CNC(=O)C(=O)Nc1ccc2cc[nH]c2c1,·,·,·,·,·,35µM*
O=C1CSC(c2cn(-c3ccccc3)nc2-c2ccccc2)N1Cc1ccco1 (configuration not stated),-14%,5,-1%,-5%,-2%,45µM*
Cc1ccccc1CC(=O)Nc1cc(S(=O)(=O)N2CCCCC2)ccc1N1CCN(C)CC1,·,·,·,·,·,6%
CN(C)S(=O)(=O)c1ccc(N2CCCC2)c(C(=O)NNC(=O)c2ccc(F)cc2)c1,-1%,-61*,-1%,-12%,3%,-3%
O=[N+]([O-])c1cc(S(=O)(=O)Nc2ccccc2)ccc1N1CCN(c2ccc(O)cc2)CC1,4%,0,-1%,14%,2%,25µM*
Cc1ccc(-c2ccc(CN3C(C)C(=O)N(Cc4cn(Cc5ccco5)nn4)CCS3(=O)=O)cc2)cc1 (configuration not stated),·,1,·,·,2%,11µM*
Cc1ccc2nc(-c3ccccc3)cn2c1,-4%,0,-2%,-10%,0%,?
Cc1occc1-c1nnc(SC(C)C(=O)NCc2cccs2)o1 (configuration not stated),·,·,·,·,·,-32%
O=C(O)CCc1ccc(S(=O)(=O)Nc2ccccc2C(=O)Nc2ccccc2)cc1,·,·,·,·,·,53%
Cn1nnnc1-c1cccc(NC(=O)c2ccc3[nH]c4c(c3c2)CCCC4)c1,·,·,·,·,·,1%
O=C(NC(=S)Nc1ccc(N2CCOCC2)c(Cl)c1)c1cncc(Br)c1,0%,-3,-6%,-7%,-1%,?
O=C(CCCn1c(SCC(=O)c2ccc(O)c(O)c2)nc2ccccc2c1=O)NCC1CCCO1 (configuration not stated),1%,-1,-1%,-8%,-2%[38.3 µM],1.8µM*
O=C(c1ccc(Cl)cc1)N1CC2(CCN(C3COC3)C2)Cc2ccccc21 (configuration not stated),·,·,·,·,·,40µM*
Cc1cc(C)cc(NC(=O)CSc2ncnc3ccccc23)c1,·,·,·,·,·,9%
COc1cc(OC)cc(C(=O)NC(=S)NNC(=O)c2cnccn2)c1,0%,-1,-2%,23%,0%,50µM*
O=C(c1ccc2ncsc2c1)N1CCCCC1,2%,-36*,5%,-19%,1%,-20%
COc1ccc(CCNC2CC(=O)N(CCc3ccccc3)C2=O)cc1 (configuration not stated),-7%,-1,3%,-7%,10%[38.3 µM],18%
O=c1c2cc3c(cc2nc(SCc2nc(-c4ccccc4Cl)no2)n1Cc1ccco1)OCO3,·,·,·,·,·,-20%
Cc1ccccc1C(=O)N1CCC2(CC1)NC(=O)N(c1cccc(F)c1)N2,·,·,·,·,·,1.8µM*
Cc1cccc(OCC(=O)NC(=S)NNC(=O)c2ccncc2)c1,-2%,0,5%,-2%,-1%,5µM*
C[C@@H]1ON(C)[C@H]2C[C@H]3c4[nH]c5ccc(-c6ccc7c(c6)OCO7)cc5c4CCN3C[C@@H]12,·,-73*,·,·,1%,?
CN(Cc1cccs1)C(=O)/C=C/c1nc2ccccc2s1,·,·,·,·,·,-27%
NC(c1ccccc1)c1ccncc1 (configuration not stated),2%,-43*,-1%,·,-1%,?
Fc1ccc(-n2c(=S)[nH]c3cccnc32)cc1,-6%,1,13%,1%,17%,?
CCCCCCC1CCC(=O)O1 (configuration not stated),·,·,·,·,·,6%[176 µM]
C=CCNC(=S)NS(=O)(=O)c1cccs1,-1%,-2,5%,1%,-1%,1.1µM*
COc1ccccc1N(C(C)=O)C1=C(Cl)C(=O)c2ccccc2C1=O,·,1,·,·,0%,14µM*
Cc1ccc2nc(-c3ccc(O)c(O)c3)cn2c1,-2%,0,-5%,-5%,?,18µM*
CC(=O)c1ccc(N2CCN(S(=O)(=O)c3ccc4c(c3)C(Cl)(Cl)C(=O)N4)CC2)cc1,·,·,·,·,3%,?
COc1ccc(NC(=O)C2CCCN(S(=O)(=O)c3c(C)[nH]c(=O)[nH]c3=O)C2)cc1OC (configuration not stated),0%,-2,10%,-5%,0%,-3%
